This note sets out measurements from the supplement of paper PMC6555819.

The subject of the assay is VDR:RXRa (NR concentration 270 nM, RXRa partner concentration 90 nM). In words: PBM binding z-score (relative to random genomic background probes); higher = stronger binding; sequences stand for … in GC…GCGATTGACAGCGTAGAATGAAGG
On the procedure:
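Protein-binding microarray (Agilent 4x180K custom design, double-stranded 60-nt probes: 5' GC cap, 34-nt variable region, 24-nt constant primer region; full probe sequence given). Purified or IVT nuclear receptor:RXRα heterodimers (3:1 NR:RXRα, mostly 270:90 nM) or homodimers were incubated for 1 h in PBS with 2% milk and no ligand, then detected with Alexa488 antibodies. Fluorescence from o1-orientation probes (~5 replicates averaged) was converted to z-scores against 500 random hg19 background probes. Variable regions are seed direct-repeat (DR0–DR5) sites, all their single-nucleotide variants and half-site ablations.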
GATACAGGGTGAAGGCCAGAGTACGCGTATTGAT yielded a PBM binding z-score of -0.32.

In the case of ACTTACGGGTCAACGACGTTATAGCACGCGTATA, the PBM binding z-score is 4.

TAGCCTAGGTCATTGGGCTAGTATAGTACGCATC gave a PBM binding z-score of 2.03.

On to TAGCCTAGGTCAAGCGGGCCAGTATAGTGTCGGC, for which the PBM binding z-score is 2.6.

As to CCTACTGGGCCATGAAAGGTCATTGATTCAGTGA, the PBM binding z-score was 3.82.

In turn, CGAATTAGGTCACCAGGACAGTGAAGAGGTTGGA displayed a PBM binding z-score of 2.06.

For ATATGTAGGTTAGGGTTATTCAGAAAGTAGGGAA, the PBM binding z-score was 1.94.

For the sequence CATACAGGGTAAGCTAGGCCAGAGTAGGGACGGC, the PBM binding z-score was -0.528.

Consider CGAACTAGTTCAAGGACAGTGAATCTCCGCACGC, for which the PBM binding z-score stood at 0.348.

As for GATTCAGGGTCAGCTAGAGGCCAGAGTATGGAAA, the PBM binding z-score is 4.09.

In the case of CCCGCTAGGTCATGGTCAGCTAATCTACAGTATG, the PBM binding z-score was 1.69.

CCGAGCAGGTTACGAGGGGGCATTCAGTGCGAAT gave a PBM binding z-score of 5.27.

With TATCCTAGGTCAGATCGGGCCAGTATACGCTATA, the PBM binding z-score is 1.51.

CTATGTAGGTTAAGGGGGGCATTCAGTTTGAAAG yielded a PBM binding z-score of 6.21.

CGTCCAAGGTCAAGCTCAGTGAAAGAGACTCGAA returned a PBM binding z-score of 4.06.

Turning to CCGAGTAGGTTACGGGGGGGCATTCAGTGCGAAT, the PBM binding z-score stood at 5.49.

Take CCTACTGGGCCAAGGTCATTGCTCAGTCAAAGCA: the PBM binding z-score came out at 3.19.

In turn, CCGACTGGGGCAAAGGTTACCATGCTCAGTACGA registered a PBM binding z-score of 1.64.

Sequence ATCCAAAGGTCGAGGTGAGTATAGAGAAAGGGAA came in with a PBM binding z-score of 3.05.

ATCGAAAGGTCGCAGGTGAGTATACCCACCCGAA returned a PBM binding z-score of 3.2.

Regarding ATATATAGGTTAGGGTCATTCAGAAAGTAGGGAA, the PBM binding z-score was found to be 4.75.

The sequence AGAATGAGGTTAAGATTAGGGAAACAGAATACAT came in with a PBM binding z-score of 1.36.

On to CGAACTAGGTCAGCAGGACAGTGAAGAGGTTGGA, for which the PBM binding z-score worked out at 0.428.

On to CAAACTAGGTCACAGAGGACAAAGTCCGTGCGTA, for which the PBM binding z-score turned out to be 6.52.

As to CCGACTGGGGCAAAGGTCACCATACTCAGTACGA, the PBM binding z-score is 4.7.

As to ATACGTAGGTTACATCCGGGTCATTCAGGCTATG, the PBM binding z-score is 4.16.

Sequence CGAACTAGGTCACAGGACAGTGAAAGGCGACGTA came in with a PBM binding z-score of 1.61.

Turning to GCTGCTAGGTCAACTGAGGGTCAGCTAAAGCTCG, the PBM binding z-score worked out at 4.26.

ATATGTAGGTTACCGGGTCATTCAGTTTGCGCAT had a PBM binding z-score of 5.56.

CCTTACAGGTCAAGGTTATAGCACGGGTGGTACG: the PBM binding z-score is 3.41.

ACTCGGAGGACAAAGGTAAGAGCTACGCCAGTGA displayed a PBM binding z-score of -0.371.

Consider ATATGTAGGTTCGGGTCATTCAGAAAGTAGGGAA, for which the PBM binding z-score was 3.72.

Regarding ATCGAAAGGTCGACGAGGAGAGTATACACCGTTT, the PBM binding z-score was 3.3.

TAGCCTCGGTCATTGGGCCAGTATAGTACGCATC displayed a PBM binding z-score of -0.539.

The sequence AGATGTAGGTTAGGGTCATTCAGAAAGTAGGGAA came in with a PBM binding z-score of 4.32.

CTATGTAGGTTAAGGGGGTCATTCTGTTTGAAAG showed a PBM binding z-score of 7.27.

CCTACTGGGCCAAAGGCCATTGATTCCAATGCTC: the PBM binding z-score was -0.327.

The sequence CGGACTGGGGCAAAGGTTACCATACTCAGTACGA came in with a PBM binding z-score of 1.9.

Sequence CCGAGTAGGTTATGAGGGGGCATTCAGTGCGAAT came in with a PBM binding z-score of 5.25.

In turn, CTATGTAGGTTAAGGGGGTAATTCAGTTTGAAAG yielded a PBM binding z-score of 3.5.
